We go through eleven compounds from ChEMBL document CHEMBL3988442, “University of Dundee, Small-Polar-MMV Screening Library” (2021).

What all share (set-up): scale not given: direction of the effect not stated beside the values
Assay [1] addresses Protein translocase subunit SecA (Escherichia coli (strain K12)) (UniProt P10408). Put plainly: Assay to Identify E. coli SecA ATPase Inhibitors. It is filed as functional. As to conditions: 30 µM.
Assay [2] has as its target T1, Ubiquitin-activating enzyme e1, putative (Leishmania donovani (strain BPK282A1)) (UniProt E9BSI1).
T1 sequence (whole entry): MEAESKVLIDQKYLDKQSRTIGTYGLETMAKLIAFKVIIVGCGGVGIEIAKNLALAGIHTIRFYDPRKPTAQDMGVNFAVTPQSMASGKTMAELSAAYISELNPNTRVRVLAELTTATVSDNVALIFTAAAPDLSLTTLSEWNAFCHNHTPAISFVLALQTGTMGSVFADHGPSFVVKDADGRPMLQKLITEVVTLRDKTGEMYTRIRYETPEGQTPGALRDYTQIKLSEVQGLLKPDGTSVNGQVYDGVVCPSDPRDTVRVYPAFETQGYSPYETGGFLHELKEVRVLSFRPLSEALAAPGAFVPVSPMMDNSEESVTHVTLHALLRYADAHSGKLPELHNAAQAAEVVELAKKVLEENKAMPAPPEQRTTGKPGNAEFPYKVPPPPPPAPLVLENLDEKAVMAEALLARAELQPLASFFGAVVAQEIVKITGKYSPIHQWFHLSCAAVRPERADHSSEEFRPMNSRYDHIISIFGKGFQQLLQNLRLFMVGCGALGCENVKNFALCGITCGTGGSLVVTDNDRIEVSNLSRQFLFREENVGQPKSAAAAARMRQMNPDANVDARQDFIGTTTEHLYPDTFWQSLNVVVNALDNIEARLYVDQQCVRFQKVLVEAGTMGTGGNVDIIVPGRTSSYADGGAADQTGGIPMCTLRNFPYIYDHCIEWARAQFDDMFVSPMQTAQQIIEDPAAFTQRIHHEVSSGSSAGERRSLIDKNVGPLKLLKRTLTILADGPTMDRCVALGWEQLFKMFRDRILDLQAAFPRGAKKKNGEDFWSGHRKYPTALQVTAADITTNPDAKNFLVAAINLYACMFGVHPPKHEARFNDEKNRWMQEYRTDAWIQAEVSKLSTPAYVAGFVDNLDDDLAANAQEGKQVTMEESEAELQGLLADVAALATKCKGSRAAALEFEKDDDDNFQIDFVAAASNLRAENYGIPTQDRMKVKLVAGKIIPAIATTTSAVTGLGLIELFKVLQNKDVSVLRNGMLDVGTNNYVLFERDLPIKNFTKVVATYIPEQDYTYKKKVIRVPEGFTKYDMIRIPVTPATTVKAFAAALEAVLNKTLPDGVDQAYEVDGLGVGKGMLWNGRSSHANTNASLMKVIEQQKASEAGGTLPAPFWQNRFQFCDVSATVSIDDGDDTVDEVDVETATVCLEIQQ
In words: Leishmania donovani Ubiquitin Activating Enzyme (LdE1). It is filed as functional. Conditions: 30 µM.

Assay [3] deals with Sialic acid-binding Ig-like lectin 9 (Homo sapiens) (UniProt Q9Y336). In words: Hs-Siglec9 ALPHAscreen SOP 20170721. Conditions: 10 µM. (In Alpha technology, singlet oxygen from a donor bead excites a nearby acceptor bead.)
The test system of a further assay is Trypanosoma cruzi. Put plainly: Trypanosoma cruzi phosphomannomutase and mannose-1-phosphate guanylyltransferase assay. It is filed as functional. As to conditions: 10 µM.
The target in assay [4] is T2, Arginase-2, mitochondrial (Homo sapiens) (UniProt P78540).
T2 sequence (whole entry): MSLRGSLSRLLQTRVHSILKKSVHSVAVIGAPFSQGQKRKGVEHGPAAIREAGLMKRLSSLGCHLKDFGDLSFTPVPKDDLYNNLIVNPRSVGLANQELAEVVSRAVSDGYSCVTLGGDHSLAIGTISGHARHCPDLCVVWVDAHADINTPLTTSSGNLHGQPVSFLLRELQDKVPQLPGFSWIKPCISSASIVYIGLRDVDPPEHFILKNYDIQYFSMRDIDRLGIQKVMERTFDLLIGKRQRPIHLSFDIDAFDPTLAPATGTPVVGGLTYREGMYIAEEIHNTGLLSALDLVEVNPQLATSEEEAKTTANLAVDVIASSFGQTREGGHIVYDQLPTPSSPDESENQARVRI
Put plainly: in vitro enzyme assay to detect the production of urea directly proportional to the activity of Arginase II. Also: in the data most compounds retested in dose-response had high values. Format: functional. Conditions: 33.3 µM.

Assay [5] has as its target T3, Proteasome subunit beta (Trypanosoma cruzi) (UniProt O96673).
T3 sequence (whole entry): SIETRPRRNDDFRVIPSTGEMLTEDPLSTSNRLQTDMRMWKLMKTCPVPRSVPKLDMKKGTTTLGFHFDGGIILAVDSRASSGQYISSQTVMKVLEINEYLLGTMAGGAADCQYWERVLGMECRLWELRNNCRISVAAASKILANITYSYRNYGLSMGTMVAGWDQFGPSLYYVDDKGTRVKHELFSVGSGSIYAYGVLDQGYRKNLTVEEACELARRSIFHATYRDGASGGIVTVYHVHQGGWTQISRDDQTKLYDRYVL
Put plainly: Trypanosoma cruzi proteasome chymotrypsin-like activity (TcProtChymo) assay. Also: in the data most compounds retested in dose-response had high values. It is filed as functional. Conditions: 9.37 µM.

The species named for a further assay is Homo sapiens. Put plainly: To identify inhibition of the IFN signalling (Jak-Stat) pathway via expression of an eGFP reporter gene under the control of an IFN-stimulated response element (ISRE) containing MxA promoter. Format: functional. Conditions: 30 µM. (A reporter such as luciferase makes a cellular process visible.)
Assay [6] concerns the target T4, Tyrosyl-tRNA synthetase, putative (Trypanosoma cruzi (strain CL Brener)) (UniProt Q4DSP6).
T4 sequence (whole entry): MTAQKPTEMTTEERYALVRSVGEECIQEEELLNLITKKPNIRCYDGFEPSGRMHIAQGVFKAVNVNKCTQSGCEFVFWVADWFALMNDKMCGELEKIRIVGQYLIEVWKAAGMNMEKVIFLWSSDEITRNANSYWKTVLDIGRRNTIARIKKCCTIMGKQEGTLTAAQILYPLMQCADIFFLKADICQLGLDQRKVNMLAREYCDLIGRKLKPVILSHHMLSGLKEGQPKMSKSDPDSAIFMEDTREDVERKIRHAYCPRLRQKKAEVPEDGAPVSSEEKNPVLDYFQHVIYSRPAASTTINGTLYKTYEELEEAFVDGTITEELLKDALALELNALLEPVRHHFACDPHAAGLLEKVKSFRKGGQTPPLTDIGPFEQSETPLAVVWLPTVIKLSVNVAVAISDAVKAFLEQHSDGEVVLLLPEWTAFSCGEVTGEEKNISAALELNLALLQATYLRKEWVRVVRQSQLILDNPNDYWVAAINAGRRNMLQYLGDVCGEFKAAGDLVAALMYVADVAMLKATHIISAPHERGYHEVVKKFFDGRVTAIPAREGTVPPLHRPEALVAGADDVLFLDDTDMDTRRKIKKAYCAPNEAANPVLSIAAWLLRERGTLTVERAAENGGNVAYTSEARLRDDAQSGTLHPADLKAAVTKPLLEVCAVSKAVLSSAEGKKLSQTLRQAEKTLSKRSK
In words: Trypanosoma cruzi tyrosyl tRNA synthetase (TcYRS) _High Tyrosine SOP. Also: in the data most compounds retested in dose-response had high values. It is filed as functional. As to conditions: 30 µM.

The target in assay [7] is T4, Tyrosyl-tRNA synthetase, putative (Trypanosoma cruzi (strain CL Brener)). Put plainly: Trypanosoma cruzi tyrosyl tRNA synthetase (TcYRS) SOP. It is filed as functional. As to conditions: 30 µM.
Assay [8] concerns the target Chromo domain-containing protein 1 (Saccharomyces cerevisiae (strain ATCC 204508 / S288c) (Baker's yeast)) (UniProt P32657). Put plainly: ScCHD-1 Enzyme Inhibition Assay. Also: in the data most compounds retested in dose-response had high values. Format: functional. Conditions: 30 µM.

For some assays here: Results with a measured potency or affinity are listed apart.

Sialic acid-binding Ig-like lectin 9 (Homo sapiens), sequence (Q9Y336 whole entry): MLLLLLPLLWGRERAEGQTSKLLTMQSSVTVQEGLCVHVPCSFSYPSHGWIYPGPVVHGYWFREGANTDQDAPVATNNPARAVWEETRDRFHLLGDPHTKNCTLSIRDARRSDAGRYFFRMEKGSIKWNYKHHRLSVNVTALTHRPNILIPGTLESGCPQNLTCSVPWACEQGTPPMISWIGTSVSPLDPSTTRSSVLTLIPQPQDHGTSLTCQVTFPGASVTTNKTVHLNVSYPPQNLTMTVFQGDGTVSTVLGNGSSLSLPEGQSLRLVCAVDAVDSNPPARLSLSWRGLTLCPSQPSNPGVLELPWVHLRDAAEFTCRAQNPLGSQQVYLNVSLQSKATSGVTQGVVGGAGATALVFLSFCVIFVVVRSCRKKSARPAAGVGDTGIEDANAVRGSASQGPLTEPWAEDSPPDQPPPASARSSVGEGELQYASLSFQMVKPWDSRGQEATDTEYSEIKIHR
Protein translocase subunit SecA (Escherichia coli (strain K12)), sequence (P10408 whole entry): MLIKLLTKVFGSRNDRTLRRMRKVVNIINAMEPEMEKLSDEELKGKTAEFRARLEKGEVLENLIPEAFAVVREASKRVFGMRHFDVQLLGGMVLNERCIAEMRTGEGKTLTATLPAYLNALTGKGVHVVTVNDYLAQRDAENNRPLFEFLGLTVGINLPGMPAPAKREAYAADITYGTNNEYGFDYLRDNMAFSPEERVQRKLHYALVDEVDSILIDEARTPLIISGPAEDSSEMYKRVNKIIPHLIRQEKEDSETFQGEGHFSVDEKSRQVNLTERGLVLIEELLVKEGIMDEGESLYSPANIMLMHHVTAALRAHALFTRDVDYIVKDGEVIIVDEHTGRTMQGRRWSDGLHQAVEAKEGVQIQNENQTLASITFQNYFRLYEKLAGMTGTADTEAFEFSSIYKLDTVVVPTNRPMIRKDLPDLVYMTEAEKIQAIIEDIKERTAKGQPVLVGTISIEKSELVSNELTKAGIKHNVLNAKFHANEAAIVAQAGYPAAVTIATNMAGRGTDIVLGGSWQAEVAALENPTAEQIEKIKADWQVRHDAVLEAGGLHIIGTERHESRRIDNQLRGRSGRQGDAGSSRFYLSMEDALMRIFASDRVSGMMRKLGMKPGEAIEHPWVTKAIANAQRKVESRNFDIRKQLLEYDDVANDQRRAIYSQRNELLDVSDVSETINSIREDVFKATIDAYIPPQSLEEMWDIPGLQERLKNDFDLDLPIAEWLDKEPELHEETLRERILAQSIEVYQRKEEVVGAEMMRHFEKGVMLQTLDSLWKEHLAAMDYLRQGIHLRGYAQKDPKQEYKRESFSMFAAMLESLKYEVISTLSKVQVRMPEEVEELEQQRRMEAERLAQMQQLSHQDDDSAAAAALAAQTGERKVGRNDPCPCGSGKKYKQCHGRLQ
Chromo domain-containing protein 1 (Saccharomyces cerevisiae (strain ATCC 204508 / S288c) (Baker's yeast)), sequence (P32657 whole entry, the tested form may be a part): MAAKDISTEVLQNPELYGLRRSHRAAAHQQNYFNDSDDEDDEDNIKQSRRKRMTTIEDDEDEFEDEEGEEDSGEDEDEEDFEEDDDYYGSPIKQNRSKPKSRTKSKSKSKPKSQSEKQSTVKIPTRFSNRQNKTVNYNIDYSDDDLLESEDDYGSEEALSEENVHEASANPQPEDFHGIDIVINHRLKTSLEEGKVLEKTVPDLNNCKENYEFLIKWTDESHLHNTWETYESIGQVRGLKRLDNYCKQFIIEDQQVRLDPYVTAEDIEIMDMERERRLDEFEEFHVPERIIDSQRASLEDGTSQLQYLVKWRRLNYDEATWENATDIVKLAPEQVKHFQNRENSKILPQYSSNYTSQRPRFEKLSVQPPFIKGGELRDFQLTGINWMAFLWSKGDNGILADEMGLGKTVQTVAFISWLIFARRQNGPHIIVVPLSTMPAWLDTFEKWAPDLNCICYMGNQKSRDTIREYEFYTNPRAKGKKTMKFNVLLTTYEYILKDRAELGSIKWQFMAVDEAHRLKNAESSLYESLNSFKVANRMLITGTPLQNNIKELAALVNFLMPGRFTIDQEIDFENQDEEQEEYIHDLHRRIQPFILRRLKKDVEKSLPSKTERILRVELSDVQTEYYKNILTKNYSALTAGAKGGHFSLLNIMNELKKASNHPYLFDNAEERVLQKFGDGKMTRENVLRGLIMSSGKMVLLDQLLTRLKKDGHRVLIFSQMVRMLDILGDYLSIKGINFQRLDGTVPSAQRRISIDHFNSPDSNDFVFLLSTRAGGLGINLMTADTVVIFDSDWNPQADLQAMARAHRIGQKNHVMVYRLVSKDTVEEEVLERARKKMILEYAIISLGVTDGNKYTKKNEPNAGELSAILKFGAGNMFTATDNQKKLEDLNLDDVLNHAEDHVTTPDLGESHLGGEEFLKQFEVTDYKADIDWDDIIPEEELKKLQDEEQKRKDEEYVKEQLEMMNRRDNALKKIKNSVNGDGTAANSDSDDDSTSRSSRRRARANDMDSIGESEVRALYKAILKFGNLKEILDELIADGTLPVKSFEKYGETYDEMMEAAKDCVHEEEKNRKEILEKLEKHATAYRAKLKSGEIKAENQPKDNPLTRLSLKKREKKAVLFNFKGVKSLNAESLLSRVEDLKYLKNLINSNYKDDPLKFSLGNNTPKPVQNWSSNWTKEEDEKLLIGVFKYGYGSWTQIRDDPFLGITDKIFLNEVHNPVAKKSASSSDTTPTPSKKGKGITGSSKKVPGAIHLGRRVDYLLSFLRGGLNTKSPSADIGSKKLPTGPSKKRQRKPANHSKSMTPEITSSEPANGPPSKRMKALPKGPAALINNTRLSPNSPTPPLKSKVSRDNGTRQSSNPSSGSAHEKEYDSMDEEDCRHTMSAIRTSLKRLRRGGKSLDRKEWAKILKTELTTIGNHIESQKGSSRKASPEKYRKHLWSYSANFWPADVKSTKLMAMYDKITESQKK

In the case of `COCCN1CCN(Cc2cccc(C(N)=O)c2)CC1C` (stereo not given), the Percent Effect in assay [1] is -2.01%; in [2], 29.3%; in assay [3], -8.56%; in the assay with Trypanosoma cruzi it was 2.81%; in assay [4], -2.66%; in [5], 17.6%. For the same compound, the Percent Effect in the assay listed under Homo sapiens is 16.2%; in [6], 2.63%; in [7] it was 12.8%; in assay [8], -19.1%.
As for `Cc1cc(C(=O)NCc2ccc(N3CCCC(C(N)=O)C3)cc2)[nH]n1` (stereo not given), the Percent Effect in assay [1] is -7.13%; in assay [2], 10.7%; in assay [3], -2.98%; in the assay on Trypanosoma cruzi, -3.21%; in assay [4], -0.887%; in [5], 16.2%. Also, the Percent Effect in the assay filed under Homo sapiens is 14.9%; in assay [6], 0.526%; in [7] it was 5.13%; in assay [8], -7.84%.
On to `CN1[C@@H](C(=O)NCC2CC2)C[C@@H]2CN(Cc3ccco3)C[C@@H]21`, for which the Percent Effect was -3.17% in [1]; 19.5% in [2]; -3.11% in [3]; -6.57% in the assay with Trypanosoma cruzi; 3.65% in assay [4]; 19.5% in [5]. Besides, the Percent Effect in the assay filed under Homo sapiens was 13.8%; in assay [6], 5.8%; in assay [7], 10%; in assay [8] it was -4.24%.
Take `COc1cccc(CN2CCC3(CCN(C(=O)[C@H]4CCCO4)CC3)C2)c1`: the Percent Effect in assay [1] is -2.54%; in assay [2], 22.1%; in assay [3], -5.6%; in the assay on Trypanosoma cruzi, 0.188%; in assay [4] it was 0%; in [5] it was 12.6%. Further, the Percent Effect in the assay listed under Homo sapiens was -14.8%; in [6], 10.6%; in [7] it was -2.5%; in assay [8], -10.4%.
Turning to `COCCN1CC[C@]2(CN(C(=O)c3cccs3)C[C@H]2C)C1=O`, the Percent Effect in assay [1] was 0.25%; in assay [2] it was 1.3%; in [3], 1.96%; in the assay on Trypanosoma cruzi, -0.938%; in assay [4], -0.457%; in assay [5], 9.7%. Moreover, the Percent Effect in the assay listed under Homo sapiens amounted to 0.303%; in assay [6], 0.966%; in assay [7] it was 0%; in [8], 0.0651%.
Regarding `CS(=O)(=O)c1ccccc1C(=O)NCCCN1CCc2ccccc2C1`, the Percent Effect in [1] is -5.27%; in assay [2] it was 18.7%; in [3], 2.07%; with Trypanosoma cruzi, 7.03%; in assay [4], -0.887%; in assay [5], 17.1%. Besides, the Percent Effect in the assay listed under Homo sapiens was -1.14%; in assay [6] it was 3.68%; in [7], 15.4%; in assay [8], -11.6%.
With `CCC1c2ccsc2CCN1C(=O)NCc1ccccn1` (stereo not given), the Percent Effect in assay [1] was -3.49%; in assay [2] it was 20.5%; in [3], -10.3%; in the assay with Trypanosoma cruzi, 4.6%; in [4], 4.1%; in assay [5] it was 10.2%. In addition, the Percent Effect in the assay listed under Homo sapiens is 10.8%; in [6] it was 5.26%; in assay [7], 22.9%; in assay [8] it was -7.76%.
Consider `O=C1CC2(CCN(Cc3ccoc3)C2)CN1c1ccc2c(c1)OCO2` (stereo not given), for which the Percent Effect in [1] is -7.31%; in assay [2] it was 1.3%; in [3], -0.448%; with Trypanosoma cruzi it was 1.85%; in [4], 0.81%; in assay [5] it was 4.68%. For the same compound, the Percent Effect in the assay listed under Homo sapiens was 4.43%; in assay [6] it was 7.89%; in assay [7], 10.3%; in assay [8] it was -0.51%.
Turning to `Cc1nc(CN2CCCC(CCc3c(F)cccc3F)C2)c[nH]1` (stereo not given), the Percent Effect is -4.35% in [1]; -13.5% in [2]; 23.7% in [3]; 9.6% in the assay on Trypanosoma cruzi; -6.64% in assay [4]; 1.37% in assay [5]. Further, the Percent Effect worked out at 18.7% in the assay filed under Homo sapiens, 5.85% in assay [6], 7.32% in [7] and 96.9% in assay [8].
For the compound `CC(C)c1nccn1-c1cccc(C2CCCN(C3CCCC3)C2)n1` (stereo not given), the Percent Effect in assay [1] was -2.48%; in assay [2], 6.67%; in assay [3], 3.65%; in the assay with Trypanosoma cruzi, 0.197%; in [4], 0.885%; in assay [5] it was 15.6%. For the same compound, the Percent Effect in the assay filed under Homo sapiens is 2.2%; in assay [6], 6.35%; in assay [7] it was 17.5%; in [8], -23.6%.
`CC(=O)N1CCC2(CCN(C(=O)c3ccc(C)c(C(F)(F)F)c3)CC2)C1`: the Percent Effect in [1] was -3.18%; in assay [2], 14.3%; in [3], 1.63%; in the assay on Trypanosoma cruzi, -7.69%; in assay [4] it was 7.29%; in [5], 19.5%. Further, the Percent Effect in the assay listed under Homo sapiens was 17.8%; in [6], 7.89%; in [7] it was 0%; in assay [8], -3.98%.
